From PubChem BioAssay (NCATS)
Values joined by “and” are separate entries in the source; they are usually repeats but may differ in a detail not shown here. Identical values can stand only once. Results filed as inconclusive are left out. Active and inactive are the calls of the source. The call rests on the fitted dose curve; in most records, active means well fitted inhibition curve with a large enough effect; inconclusive means small, poorly fitted or top-dose-only effect; inactive means flat fitted curve, though single readings scatter.

tested on: CRL-7250; experiment: Cytotoxic Profiling of Annotated Libraries Using Quantitative High-Throughput Screening (AID 1296008); conditions: Five cell lines viability, CellTiter-Glo ATP luminescence, 48-72 h; max response: stronger effect = lower value; further: nearly all actives have a fitted effect of over 60% in size
Summary of the method: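 Compounds were pin-transferred onto cells and incubated 48 or 72 hr at 37 degree Celsius, 95% humidity. CellTiter-Glo was added, plates sat 10 min at room temperature, then ATP-coupled luminescence was imaged as the viability read-out.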
On the % scale 0 is the no-effect control and ±100 the full control effect.

Q: `COc1ccc2[nH]cc(CCNC(C)=O)c2c1` was tested. Which max response did it give?
A: -2.01% (inactive) and -27.6% (inactive)

Q: `Clc1ccc2nsnc2c1NC1=NCCN1` was tested. Which max response did it give?
A: 0.544% (inactive) and 2.61% (inactive)

Q: How did the max response turn out when `NC(=O)OCC(COC(N)=O)c1ccccc1` was run?
A: 2.98% (inactive) and -7.95% (inactive)

Q: Which outcome does the source give for `COc1ccc2c(c1)c(CC(=O)O)c(C)n2C(=O)c1ccc(Cl)cc1` here?
A: inactive

Q: What does the source list for `Cc1cnc(C(=O)NCCc2ccc(S(=O)(=O)NC(=O)NC3CCCCC3)cc2)cn1`?
A: max response: 0.493% (inactive); outcome: inactive

Q: `CC(C)(Oc1ccc(C2CC2(Cl)Cl)cc1)C(=O)O` (stereo not drawn) was tested. Which max response did it give?
A: -2.5% (inactive)

Q: And the outcome?
A: inactive

Q: How did the max response turn out when `CN(C)c1nc(N(C)C)nc(N(C)C)n1` was run?
A: -4.79% (inactive)

Q: What about the outcome of the same molecule?
A: inactive

Q: `CC(=O)OCC(CCn1cnc2cnc(N)nc21)COC(C)=O` was tested. Which max response did it give?
A: 3.84% (inactive)

Q: And the outcome?
A: inactive

Q: With `N[C@@H](Cc1c[nH]c2ccc(O)cc12)C(=O)O` as the molecule, how does the max response read?
A: -11.6% (inactive)

Q: What about the outcome of the same molecule?
A: inactive

Q: Which results are given for `O=c1c(O)c(-c2ccc(O)c(O)c2)oc2cc(O)cc(O)c12`?
A: max response: -43% (inactive); outcome: inactive

Q: Which max response does the source give for `CC[N+](CC)(CC)CCOc1cccc(OCC[N+](CC)(CC)CC)c1OCC[N+](CC)(CC)CC` here?
A: -17.1% (inactive) and -8.63% (inactive)

Q: For `COc1ccc(C2CNC(=O)C2)cc1OC1CCCC1` (stereo not drawn), which max response is on record?
A: -1.68% (inactive)

Q: And the outcome?
A: inactive

Q: What does the source list for `NCCCCCC(=O)O`?
A: max response: -1.72% (inactive); outcome: inactive

Q: What does the source list for `CC1(C)O[C@H]2CC(=O)OC[C@]23[C@H]2CC[C@@]4(C)[C@H](c5ccoc5)OC(=O)[C@H]5O[C@]54[C@]2(C)C(=O)C[C@@H]13`?
A: max response: 2.33% (inactive) and 4% (inactive); outcome: inactive
